In ChEMBL document CHEMBL3433997, “St. Jude Leishmania screening dataset” (2016):

What was measured:
Type in all cases: functional
[1] = molecular target: Solute carrier family 2, facilitated glucose transporter member 1 (Homo sapiens) (UniProt P11166); assay: ST_JUDE_LEISH: Cytotoxicity at 2uM final concentration against transgenic Leishmania Mexicana promastigotes LmGLUT1 that are glucose transport deficient and complemented with the human glucose transporter GLUT1. Activity is measured by DNA content using SYBR green in vitro
Chain of Solute carrier family 2, facilitated glucose transporter member 1 (Homo sapiens) (P11166 whole entry): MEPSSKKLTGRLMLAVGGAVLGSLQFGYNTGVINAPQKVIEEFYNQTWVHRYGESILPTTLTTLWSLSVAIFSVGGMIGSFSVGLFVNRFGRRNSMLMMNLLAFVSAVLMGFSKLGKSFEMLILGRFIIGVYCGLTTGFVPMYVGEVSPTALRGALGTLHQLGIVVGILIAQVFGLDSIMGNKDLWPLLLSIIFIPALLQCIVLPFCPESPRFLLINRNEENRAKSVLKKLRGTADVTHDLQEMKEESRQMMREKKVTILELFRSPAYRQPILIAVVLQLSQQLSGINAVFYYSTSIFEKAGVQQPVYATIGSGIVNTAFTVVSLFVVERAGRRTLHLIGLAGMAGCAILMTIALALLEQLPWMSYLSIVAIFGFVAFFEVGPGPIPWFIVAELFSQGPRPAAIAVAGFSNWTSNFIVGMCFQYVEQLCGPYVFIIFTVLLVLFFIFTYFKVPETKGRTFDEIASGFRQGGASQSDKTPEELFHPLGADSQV

[2] = molecular target: Hexose transporter 1 (Plasmodium falciparum) (UniProt O97467); assay: ST_JUDE_LEISH: Cytotoxicity at 2uM final concentration against transgenic Leishmania Mexicana promastigotes LmPfHT that are glucose transport deficient and complemented with the Plasmodium falciparum hexose transporter. Activity is measured by DNA content using SYBR green in vitro
[3] = molecular target: Glucose transporter (Leishmania mexicana) (UniProt O61059); assay: ST_JUDE_LEISH: Cytotoxicity at 2uM final concentration against transgenic Leishmania Mexicana promastigotes LmGT2 that are glucose transport deficient and complemented with the L. Mexicana glucose transporter 2. Activity is measured by DNA content using SYBR green in vitro

Row | SMILES | inhibition [1] | inhibition [2] | inhibition [3]
1 | CN1CCC(NCc2ccc(-c3cnc(NCc4ccccc4)nc3)cc2)CC1 | 1.18% | 4.31% | 2.57%
2 | O=S(=O)(c1ccc(OCc2ccc(Cl)cc2)cc1)c1cc2c(c(-c3ccc(F)cc3)c1)CCN(CC1CC1)CC2 | 2.2% | 0.41% | -0.48%
3 | COc1cc(Cc2cnc(N)nc2N)ccc1OCc1ccc(-c2ccccc2C#N)cc1 | 0.17% | 0.47% | -0.89%
4 | CC(C)(C)c1ccc(CN2CCC(CNC(=O)c3cc(-c4cccc(C(F)(F)F)c4)cs3)C2)cc1 (stereo unspecified) | -1.18% | -0.44% | -5.97%
5 | CC(C)C[C@@H]1C(=O)N[C@H](C2Cc3ccccc3C2)C(=O)N1[C@@H](C(=O)O)c1ccc(F)cc1F | 1.91% | 2.13% | 0.39%
6 | Clc1ccc(CNCCCCCCCNCc2ccc(Cl)c(Cl)c2)cc1Cl | -1.86% | -1.24% | -0.86%
7 | COCCSc1nc2scc(C)c2c(=O)n1Cc1cccc(OC)c1 | 3.26% | 4.92% | 4.9%
8 | O=C1c2ccccc2C(=O)N1CCOc1c(Br)cc(Br)cc1CNCCCNc1cc(=O)c2ccccc2[nH]1 | 2.28% | 1.96% | 3.03%
9 | CC1Cc2ccccc2N1S(=O)(=O)c1cc(OCC(F)(F)F)ccc1OCC(F)(F)F (stereo unspecified) | 4.69% | 3.54% | 3.67%
10 | O=C1OC(c2cc3ccccc3n2S(=O)(=O)c2ccccc2)(c2cc3ccccc3n2S(=O)(=O)c2ccccc2)c2ccccc21 | 1.65% | 1.8% | 2.01%
11 | C=CCn1c(SCC(=O)Nc2cc(Cl)ccc2Cl)nc2sc(C)cc2c1=O | 1.86% | 0.95% | 0.76%
12 | N#Cc1cccc(NC(=O)Nc2ccc(-c3ccc(-c4nc5cc(C(F)(F)F)ccc5[nH]4)cc3)cc2)c1 | 3.68% | 1.32% | 4.14%
